According to ChEMBL document CHEMBL1961873, “Compounds: GSK PKIS; Assays: Nanosyn kinase panel” (2012):

Target: T1, Serine/threonine-protein kinase D2 (Homo sapiens) (UniProt Q9BZL6);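 further: mean value of PRKD2 inhibition, from the GSK PKIS screening panel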
T1 sequence (whole entry): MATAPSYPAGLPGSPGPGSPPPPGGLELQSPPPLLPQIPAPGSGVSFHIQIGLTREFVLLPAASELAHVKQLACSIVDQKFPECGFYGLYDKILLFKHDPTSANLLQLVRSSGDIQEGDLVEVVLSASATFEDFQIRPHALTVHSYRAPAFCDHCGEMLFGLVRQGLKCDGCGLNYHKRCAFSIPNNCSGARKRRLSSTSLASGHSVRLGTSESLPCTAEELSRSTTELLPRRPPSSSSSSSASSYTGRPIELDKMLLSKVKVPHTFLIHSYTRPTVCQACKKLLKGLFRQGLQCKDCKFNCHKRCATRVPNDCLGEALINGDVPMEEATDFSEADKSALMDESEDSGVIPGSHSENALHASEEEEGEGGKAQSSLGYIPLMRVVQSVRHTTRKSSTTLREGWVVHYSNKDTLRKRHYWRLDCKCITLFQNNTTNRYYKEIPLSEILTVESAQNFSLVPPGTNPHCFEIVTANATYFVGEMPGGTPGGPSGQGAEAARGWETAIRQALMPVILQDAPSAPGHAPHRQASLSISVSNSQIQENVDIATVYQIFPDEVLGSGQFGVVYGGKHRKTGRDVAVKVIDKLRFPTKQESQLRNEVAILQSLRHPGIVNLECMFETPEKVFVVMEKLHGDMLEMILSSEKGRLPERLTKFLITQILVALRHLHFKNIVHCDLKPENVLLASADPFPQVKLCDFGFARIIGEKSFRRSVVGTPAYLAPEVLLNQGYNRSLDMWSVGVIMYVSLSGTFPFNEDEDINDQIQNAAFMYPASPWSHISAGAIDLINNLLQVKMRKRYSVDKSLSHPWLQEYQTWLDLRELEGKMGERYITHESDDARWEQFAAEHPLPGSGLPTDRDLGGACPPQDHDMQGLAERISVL
Details: at 1 µM

| SMILES | inhibition [%] |
| --- | --- |
| Cc1ccc(O)cc1Nc1ccnc2cc(-c3ccccn3)ccc12 | 34.9 |
| COC(=O)c1sc(-n2cnc3cc(OC)c(OC)cc32)cc1OCc1ccccc1C(F)(F)F | 5.96 |
| COc1cc2ncn(-c3cc(OCc4ccccc4C(F)(F)F)c(C(=O)N(C)C)s3)c2cc1OC | 1.88 |
| CC(C)COC(=O)c1ccc2c(c1)/C(=C/Nc1ccc(S(N)(=O)=O)cc1)C(=O)N2 | 62.1 |
| CCc1nn2ncccc2c1-c1ccnc(NC2CC2)n1 | 3.14 |
| CC(=O)Nc1cccc(C#Cc2cncnc2Nc2ccc(OCc3cccc(F)c3)c(Cl)c2)c1 | 3.79 |
| CCn1cc(-c2ccnc3[nH]ccc23)c(-c2cccc(NC(=O)Nc3ccc(OCc4ccccc4)cc3)c2)n1 | 2.85 |
| COc1ccc(-c2nn3ncccc3c2-c2ccnc(Nc3ccc4c(c3)OCCO4)n2)cc1 | 9.73 |
| COC(=O)Nc1nc2ccc(S(=O)(=O)c3ccc(NC(=O)Nc4cc(C(F)(F)F)ccc4F)cc3)cc2[nH]1 | 5.37 |
| Cc1ccc2c(-c3ccnc(Nc4ccccc4)n3)c(-c3ccc(F)cc3)nn2n1 | 87 |
| COc1cccc(-n2ncc3c(N/N=C/c4ccc(F)cc4)ncnc32)c1 | 3.35 |
| CCn1c(-c2nonc2N)nc2c(C#CC(C)(C)O)ncc(OC3CCNCC3)c21 | 11.1 |
| Nc1ncc(-c2cccc(S(N)(=O)=O)c2)c2scc(-c3ccc(F)c(Cl)c3)c12 | 43.8 |
| O=C(Nc1n[nH]c2cc(-c3ccc(F)cc3)ccc12)C1CC1 | 4.37 |
| [O-][S+]1CCN(Cc2ccc(-c3ccc4ncnc(Nc5ccc(OCc6cccc(F)c6)c(Cl)c5)c4c3)o2)CC1 | 6.63 |
| Fc1cccc(COc2ccc(Nc3ncnc4sc(-c5ccco5)cc34)cc2Cl)c1 | 2.52 |
| NS(=O)(=O)c1ccc(Nc2ncc(-c3ccccc3)o2)cc1 | 5.55 |

| SMILES | inhibition [%] |
| --- | --- |
| CCNC(=O)O[C@H]1CN[C@H](C#Cc2cc3ncnc(Nc4ccc(OCc5cccc(F)c5)c(Cl)c4)c3s2)C1 | 3.71 |
| CCN(CC)S(=O)(=O)c1ccc(OC)c(Nc2ncc(-c3ccccc3)o2)c1 | 1.51 |
| COc1ccc(-c2oc3ncnc(N)c3c2-c2ccc(NC(=O)Nc3cc(C(F)(F)F)ccc3F)cc2)cc1 | 3.15 |
| CNC(=O)c1cc(-c2ccc(F)cc2)cc(-c2ccc(S(=O)(=O)N3CCCC3)cc2)c1N | 1.98 |
| CCn1c(-c2nonc2N)nc2ccccc21 | 4.37 |
| CCn1c(-c2nonc2N)nc2c(C#CC(C)(C)O)nc(OC[C@H](N)c3ccccc3)cc21 | 25.6 |
| CCn1c(-c2nonc2N)nc2cnc(Oc3cccc(NC(=O)c4ccc(N(C)C)cc4)c3)cc21 | 5.77 |
| COc1ccc(CNC(=O)c2ccc(-c3cc(-c4nnc(C)o4)ccc3C)cc2)cc1 | 1.08 |
| Clc1ccc(-c2nn3ncccc3c2-c2ccnc(Nc3ccccc3)n2)cc1 | 2.67 |
| COc1cc(/C=N/Nc2ncnc3[nH]ncc23)ccc1O | 3.63 |
| CCOc1ccc2c(-c3ccnc(Nc4cccc(C(F)(F)F)c4)n3)cnn2n1 | 1.84 |
| NS(=O)(=O)c1ccc(N/N=C2\C(=O)Nc3ccc4ncccc4c32)cc1 | 55.7 |
| O=C(O[C@H]1CN[C@H](C#Cc2cc3ncnc(Nc4ccc(Cc5ccccc5)cc4)c3s2)C1)N1CCOCC1 | 1.56 |
| FC(F)(F)c1cccc(-c2nn3ncccc3c2-c2ccnc(Nc3ccc4c(c3)OCCO4)n2)c1 | 49 |
| c1cc(-c2cnn3nc(N4CCOCC4)ccc23)nc(NC2CC2)n1 | 52.4 |
| COc1ccc(-c2cc3c(N)ncnc3o2)cc1 | -0.42 |

Target: T2, Serine/threonine-protein kinase D3 (Homo sapiens) (UniProt O94806);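 further: each value is the mean of inhibition readings, from a kinase profiling panel run on the GSK PKIS inhibitor collection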
T2 sequence (whole entry): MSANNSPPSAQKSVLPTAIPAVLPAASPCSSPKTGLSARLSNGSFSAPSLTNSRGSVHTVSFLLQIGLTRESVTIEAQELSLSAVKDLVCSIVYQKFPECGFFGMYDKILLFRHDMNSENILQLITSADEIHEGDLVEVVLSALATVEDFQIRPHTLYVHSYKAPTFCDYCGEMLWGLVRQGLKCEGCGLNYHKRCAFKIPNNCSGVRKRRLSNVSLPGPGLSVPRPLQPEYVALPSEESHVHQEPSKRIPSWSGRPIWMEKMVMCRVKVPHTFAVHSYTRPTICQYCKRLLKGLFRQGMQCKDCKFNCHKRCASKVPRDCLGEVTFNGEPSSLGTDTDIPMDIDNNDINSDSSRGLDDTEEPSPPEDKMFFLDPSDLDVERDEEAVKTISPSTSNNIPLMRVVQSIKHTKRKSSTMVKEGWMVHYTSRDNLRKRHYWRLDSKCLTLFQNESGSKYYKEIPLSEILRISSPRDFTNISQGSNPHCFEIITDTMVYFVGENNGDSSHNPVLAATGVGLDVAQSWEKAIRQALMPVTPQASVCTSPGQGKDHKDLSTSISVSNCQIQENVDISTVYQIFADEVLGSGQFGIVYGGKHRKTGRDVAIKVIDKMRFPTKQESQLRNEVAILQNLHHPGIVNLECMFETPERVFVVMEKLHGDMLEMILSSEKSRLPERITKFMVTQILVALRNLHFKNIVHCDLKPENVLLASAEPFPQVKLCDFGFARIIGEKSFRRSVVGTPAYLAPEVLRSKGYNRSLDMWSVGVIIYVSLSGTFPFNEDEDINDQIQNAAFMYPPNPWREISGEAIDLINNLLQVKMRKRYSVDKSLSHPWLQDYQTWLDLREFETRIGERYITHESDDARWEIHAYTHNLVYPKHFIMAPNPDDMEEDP
Details: at 0.1 µM

| SMILES | inhibition [%] |
| --- | --- |
| Cc1ccc(O)cc1Nc1ccnc2cc(-c3ccccn3)ccc12 | 5.74 |
| COC(=O)c1sc(-n2cnc3cc(OC)c(OC)cc32)cc1OCc1ccccc1C(F)(F)F | 4.17 |
| COc1cc2ncn(-c3cc(OCc4ccccc4C(F)(F)F)c(C(=O)N(C)C)s3)c2cc1OC | 0.07 |
| CC(C)COC(=O)c1ccc2c(c1)/C(=C/Nc1ccc(S(N)(=O)=O)cc1)C(=O)N2 | 1.74 |
| CCc1nn2ncccc2c1-c1ccnc(NC2CC2)n1 | 1.73 |
| CC(=O)Nc1cccc(C#Cc2cncnc2Nc2ccc(OCc3cccc(F)c3)c(Cl)c2)c1 | 2.13 |
| CCn1cc(-c2ccnc3[nH]ccc23)c(-c2cccc(NC(=O)Nc3ccc(OCc4ccccc4)cc3)c2)n1 | 1.53 |
| COc1ccc(-c2nn3ncccc3c2-c2ccnc(Nc3ccc4c(c3)OCCO4)n2)cc1 | 2.09 |
| COC(=O)Nc1nc2ccc(S(=O)(=O)c3ccc(NC(=O)Nc4cc(C(F)(F)F)ccc4F)cc3)cc2[nH]1 | 3.18 |
| Cc1ccc2c(-c3ccnc(Nc4ccccc4)n3)c(-c3ccc(F)cc3)nn2n1 | 18.6 |
| COc1cccc(-n2ncc3c(N/N=C/c4ccc(F)cc4)ncnc32)c1 | 4.25 |
| CCn1c(-c2nonc2N)nc2c(C#CC(C)(C)O)ncc(OC3CCNCC3)c21 | 3.96 |
| Nc1ncc(-c2cccc(S(N)(=O)=O)c2)c2scc(-c3ccc(F)c(Cl)c3)c12 | 6.03 |
| O=C(Nc1n[nH]c2cc(-c3ccc(F)cc3)ccc12)C1CC1 | 3.68 |
| [O-][S+]1CCN(Cc2ccc(-c3ccc4ncnc(Nc5ccc(OCc6cccc(F)c6)c(Cl)c5)c4c3)o2)CC1 | 4.66 |
| Fc1cccc(COc2ccc(Nc3ncnc4sc(-c5ccco5)cc34)cc2Cl)c1 | 5.28 |
| NS(=O)(=O)c1ccc(Nc2ncc(-c3ccccc3)o2)cc1 | 3.51 |

| SMILES | inhibition [%] |
| --- | --- |
| CCNC(=O)O[C@H]1CN[C@H](C#Cc2cc3ncnc(Nc4ccc(OCc5cccc(F)c5)c(Cl)c4)c3s2)C1 | 2.4 |
| CCN(CC)S(=O)(=O)c1ccc(OC)c(Nc2ncc(-c3ccccc3)o2)c1 | -0.55 |
| COc1ccc(-c2oc3ncnc(N)c3c2-c2ccc(NC(=O)Nc3cc(C(F)(F)F)ccc3F)cc2)cc1 | 3.02 |
| CNC(=O)c1cc(-c2ccc(F)cc2)cc(-c2ccc(S(=O)(=O)N3CCCC3)cc2)c1N | 3.24 |
| CCn1c(-c2nonc2N)nc2ccccc21 | 2.15 |
| CCn1c(-c2nonc2N)nc2c(C#CC(C)(C)O)nc(OC[C@H](N)c3ccccc3)cc21 | 5.89 |
| CCn1c(-c2nonc2N)nc2cnc(Oc3cccc(NC(=O)c4ccc(N(C)C)cc4)c3)cc21 | 1.61 |
| COc1ccc(CNC(=O)c2ccc(-c3cc(-c4nnc(C)o4)ccc3C)cc2)cc1 | 0.4 |
| Clc1ccc(-c2nn3ncccc3c2-c2ccnc(Nc3ccccc3)n2)cc1 | 1.78 |
| COc1cc(/C=N/Nc2ncnc3[nH]ncc23)ccc1O | 2.22 |
| CCOc1ccc2c(-c3ccnc(Nc4cccc(C(F)(F)F)c4)n3)cnn2n1 | 3.02 |
| NS(=O)(=O)c1ccc(N/N=C2\C(=O)Nc3ccc4ncccc4c32)cc1 | 8.6 |
| O=C(O[C@H]1CN[C@H](C#Cc2cc3ncnc(Nc4ccc(Cc5ccccc5)cc4)c3s2)C1)N1CCOCC1 | 1.99 |
| FC(F)(F)c1cccc(-c2nn3ncccc3c2-c2ccnc(Nc3ccc4c(c3)OCCO4)n2)c1 | 6.61 |
| c1cc(-c2cnn3nc(N4CCOCC4)ccc23)nc(NC2CC2)n1 | 5.91 |
| COc1ccc(-c2cc3c(N)ncnc3o2)cc1 | -1.77 |
